# Experimental data as given in PubChem BioAssay AID504375 (National Center for Advancing Translational Sciences (NCATS), 2011).
# In all, about 1,600 compounds went through this assay and about 25 (2%) were called active. Where a call stands in place of a potency, no number is given. Another 7% or so got no clear call; they are omitted. Calls come from the whole dose curve; as a rule, active = well fitted inhibition curve with a large enough effect; inconclusive = small, poorly fitted or top-dose-only effect, or effect the other way; inactive = no such curve, though single readings can be large or run the other way. Many of the other results were omitted from the sample, so actives are more common in it than they were.
# Biological target: Runt-related transcription factor 1 (Homo sapiens) + Core-binding factor subunit beta (Homo sapiens) (UniProt Q01196+Q13951)
# Sequence (Q01196 whole entry, looked up): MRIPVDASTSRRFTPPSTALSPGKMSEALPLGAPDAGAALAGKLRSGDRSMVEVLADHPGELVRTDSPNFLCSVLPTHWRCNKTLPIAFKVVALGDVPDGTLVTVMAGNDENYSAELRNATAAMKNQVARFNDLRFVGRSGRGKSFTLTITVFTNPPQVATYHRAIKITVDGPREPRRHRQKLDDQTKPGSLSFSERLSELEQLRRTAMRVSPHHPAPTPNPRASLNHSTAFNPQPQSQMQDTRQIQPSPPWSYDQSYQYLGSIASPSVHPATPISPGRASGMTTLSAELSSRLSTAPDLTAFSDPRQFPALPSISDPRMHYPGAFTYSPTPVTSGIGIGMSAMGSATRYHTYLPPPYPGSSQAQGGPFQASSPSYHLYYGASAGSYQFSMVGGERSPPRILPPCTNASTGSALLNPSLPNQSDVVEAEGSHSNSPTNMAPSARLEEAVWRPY
# Sequence (Q13951 whole entry, looked up): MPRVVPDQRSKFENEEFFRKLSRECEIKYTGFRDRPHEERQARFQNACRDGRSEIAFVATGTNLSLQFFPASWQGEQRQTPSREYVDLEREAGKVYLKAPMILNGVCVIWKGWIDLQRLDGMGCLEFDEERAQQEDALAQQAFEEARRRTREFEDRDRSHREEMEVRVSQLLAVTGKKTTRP
# Assay: qHTS Assay for Compounds Blocking the Interaction Between CBF-beta and RUNX1 for the Treatment of Acute Myeloid Leukemia: Hit Validation with Orthogonal Assay
# Details: CBFbeta-RUNX1 binding orthogonal assay, biochemical; series mostly up to 41 µM
# Text: NIH Chemical Genomics Center [NCGC]
# NIH Molecular Libraries Probe Production centers Network [MLPCN]
# Assay Submitter (PI): Paul Liu
# Core Binding Factor (CBF) abnormalities are associated with 20-25% of all acute myeloid leukemias (AML), of which 5-10% are further sub classified as acute myelomonocytic leukemia with eosinophilia, also known as M4Eo in the FAB classification scheme. This subtype of leukemia is usually associated with chromosome 16 inversion (p13:q22). Chromosome 16 inversion results in formation of the fusion oncogene CBFB-MYH11, which encodes the fusion protein CBF-beta-SMMHC.
# It has been hypothesized that the interference of CBF-beta and RUNX1 binding could have therapeutic implications for patients with CBF mediated leukemias. We developed a CBF-beta and RUNX1 binding assay in AlphaScreenTM format and optimized it for high throughput screening to search for inhibitors. The goal of this project is to screen MLPCN's compound collection (MLSMR) for identifying the inhibitors of the interaction between CBF-beta and RUNX1 proteins as research probes. If these probes work well in the animal models, the ultimate goal of this project is to development a new drug treatment for this disease.
# This assay can not be used to assess how apparent inhibitors interfere with protein binding, and whether inhibitors specifically bind to either protein. Disruption of this protein-protein interaction, through any mechanism, is the intended target activity.
# The present data set was run to confirm the activity of hits from the primary screen using an orthogonal assay technology for measuring protein-protein interaction disruption.
# A TR-FRET (time resolved fluorescence resonance energy transfer) assay was performed using the same assay buffer, protein concentrations and incubation times as described previously in the AlphaScreen assay, except that terbium (Tb+) labeled anti-his-antibody and XL665 linked streptavidin were used to capture the binding signal. The Tb+ labeled anti-his-antibody captures His(6)-CBF and XL665 linked streptavidin binds to biotin-RUNX1. The binding of RUNX1 to CBFbrings Tb+ and XL665 to proximity resulting in a TR-FRET signal. Briefly, in a white 384-well plate, 10 µl/well of mixture of biotin-RUNX1 and His(6)-CBFwere incubated with 10 µl/well buffer (positive control) or 10 µl/well compounds (negative control) for 20 min followed by an addition of 10 µl/well of Tb+ labeled anti-his(6)-antibody and XL665 linked streptavidin. After 90 min of incubation in the dark, the assay plate was measured in the Envision plate reader using TR-FRET detection mode. For the 1536-well plate format, 3 µl/well mixture of biotin-RUNX1 and His(6)-CBF (30 nM per protein) was incubated with 23 nl/well compound (dissolved in 100% DMSO) or the equivalent DMSO concentration (positive control) for 30 min followed by the addition of 1 µl/well of 0.44 ng Tb+ labeled anti-his(6)-antibody and 5 nM streptavodin-XL665. After 90 min of incubation, the assay plate was measured in the Envision plate reader.
# The TR-FRET assay for detecting interaction between HIV-I Tat and […] was similarly performed with the recombinant full-length HIV-I Tat CLADE B and HIV-I Tat Biotin conjugated proteins supplied by Diatheva (Fano, Italy). Briefly, the His-CBF and Biotin-RUNX1 complex at a working concentration of 83.3 nM per protein were pre-incubated in assay buffer for 10 minutes on ice. Then HIV-I Tat or unlabeled CBF were added to reach final concentrations (Supplementary Figure 4b) and incubated for 5 minutes. Finally anti-His antibody and streptavidin-XL665 at a final concentration of 2.2 ng and 5 nM, respectively, were added to the plate, which was incubated for 1 hr prior to reading on the PerkinElmer Envision plate reader.
# Keywords: MLSMR, MLPCN, NIH Roadmap, qHTS, NCGC, Core binding factor, CBF, CBF-beta, Acute myeloid leukemia
# Potency is the fitted concentration of half-maximal effect.
row,SMILES,Potency
1,CC(C)Cn1nc(NC(=O)c2cccs2)c2cc3ccccc3nc21,inactive
2,Cn1cccc1/C=C1\SC(=S)N(NC(=O)c2ccc(F)cc2)C1=O,inactive
3,COc1cc(C(=O)NC(=S)Nc2ccc3c(c2)OCO3)cc(OC)c1OC,inactive
4,O=C(CSc1nc2ccccc2n1Cc1ccccc1Cl)N/N=C/c1ccccc1C(=O)O,inactive
5,O=C1COc2cccnc2N1,inactive
6,c1ccc(-c2n[nH]c(-c3ccccn3)n2)nc1,inactive
7,Cc1nn(C)c(=O)c(N)c1-c1cc(-c2ccc(Cl)c(Cl)c2)n[nH]1,inactive
8,COc1cc(/C=N/n2nnnc2N)cc(OC)c1OC,inactive
9,CC(=O)c1sccc1NC(=O)c1ccccc1C(=O)O,inactive
10,Cc1c(-c2ccccc2)[n+](=O)c(-c2ccc(Br)cc2)c(C)n1[O-],inactive
11,COc1ccccc1C1CCN(C(=O)c2cccs2)CC1,inactive
12,O=C1CC(N2CCN(S(=O)(=O)c3ccccc3)CC2)C(=O)N1c1ccccc1 (configuration not stated),inactive
13,O=C(/C=C/c1ccc(O)c(O)c1)c1ccccc1O,inactive
14,CCc1nc2ccccc2nc1N1CCN(S(=O)(=O)c2ccc(Cl)cc2)CC1,inactive
15,O=C(O)CC(CCc1ccccc1)OC1OC(CO)C(O)C(O)C1O (configuration not stated),inactive
16,O=C1NCCc2c1[nH]c1ccccc21,inactive
17,Cc1nc([N+](=O)[O-])cn1CC(O)c1ccccc1 (configuration not stated),inactive
18,COc1ccccc1C1CCN(C(=O)c2ccco2)CC1,inactive
19,CC(C)N(Cc1ccccc1)C(=O)c1ccc2nsnc2c1,inactive
20,CC(=O)COc1nc2c(c(-c3ccco3)c1C#N)CCc1ccccc1-2,inactive
21,O=C(Nc1ccc(Cl)cc1)NC1CCCCNC1=O (configuration not stated),inactive
22,CCCSc1nnc(NC(=O)Nc2ccc(C)cc2)s1,inactive
23,Nc1nc(NCc2ccco2)nc(NCCO)c1[N+](=O)[O-],inactive
24,Cn1ncc2c(c(SCc3ccc(Cl)cc3Cl)nn2C)c1=O,inactive

row,SMILES,Potency
1,O=C(O)c1ccccc1Sc1ccccc1S(=O)(=O)NC1CCCCC1,inactive
2,Cc1nn2c(NCCN(C)C)c3c(nc2c1-c1ccccc1)CCCC3,inactive
3,CCOC(=O)c1cn2nc(Oc3ccc(C(=O)OC)cc3)ccc2n1,inactive
4,O=C(O)/C=C/c1cn(-c2ccccc2)nc1-c1ccc(-c2ccc([N+](=O)[O-])cc2)o1,inactive
5,Cc1ccc2c(c1C)NC(C(=O)O)C1CC=CC21 (configuration not stated),7.08 µM (active)
6,NCCc1ccc(O)c(O)c1,inactive
7,Cc1ccc(N/N=C(\C#N)C(=N)N2CCCCC2)cc1,inactive
8,Cc1nn(Cc2ccccc2)c(C)c1/C=N/NC(=O)c1ccncc1,inactive
9,COc1c(/C=N/NC(=O)c2ccncc2)c(CCN(C)C(C)=O)cc2c1OCO2,inactive
10,CC(=O)CCn1cc([N+](=O)[O-])nc1C,inactive
11,Brc1ccc(C2=Nn3c(Cn4nnc5ccccc54)nnc3SC2)cc1,inactive
12,C(=C\c1nccc2c1[nH]c1ccccc12)/c1ccccc1,inactive
13,COc1cc(OC)c(OC)cc1/C=N/NC(=O)CCc1c(C)n[nH]c1C,inactive
14,CCNC(=S)Nc1ccc(NC(=O)c2ccccc2O)cc1,inactive
15,Cc1cccc(C)c1NC(=S)N1CCOCC1,inactive
16,COc1ccccc1/C=C/C=NC1C(=O)N(c2ccccc2)[N+](C)=C1C (configuration not stated),inactive
17,CC(C)(C)c1ccc(C(=O)Cn2nc(C(=O)O)c3ccccc3c2=O)cc1,inactive
18,COc1cc(/C=C/c2nc3ccc([N+](=O)[O-])cc3s2)ccc1OCC(=O)O,inactive
19,CN(C)c1cc(-c2ccc(Cl)cc2Cl)oc(=O)c1Cl,inactive
20,COC(=O)/C(=C\Nc1ccc(Oc2ccc(F)cc2F)nc1)NC(=O)c1ccccc1,inactive
21,O=C(N/N=C/C(Br)=C/c1ccccc1)C(O)c1ccccc1 (configuration not stated),inactive
22,O=C(O)C1CCc2sc3[nH]c(=S)n(-c4ccccc4)c(=O)c3c21 (configuration not stated),inactive
23,O=C(O)C1Nc2c(O)cccc2C2C=CCC12 (configuration not stated),3.55 µM (active)
24,CCC(C)c1ccc(OCc2ccc(C(=O)OC)o2)cc1 (configuration not stated),inactive

row,SMILES,Potency
1,CCOC(=O)c1cnc2c(F)ccc(F)c2c1Sc1ccccc1,inactive
2,CC(=O)c1ccc(S(=O)(=O)N2Cc3ccccc3CC2C(=O)O)cc1 (configuration not stated),inactive
3,c1ccc(-c2nnc(-c3ccccn3)nc2NC2CCCCC2)cc1,inactive
4,Oc1ccccc1/C=N/Nc1nn[nH]n1,inactive
5,CC(=O)Nc1ccc(Nc2cc(C(C)C)nc3c(-c4ccccc4)c(C)nn23)cc1,inactive
6,CC(=O)N1CCCC1(C(=O)O)c1ccccc1 (configuration not stated),inactive
7,Cc1cccn(Cc2c(F)cccc2Cl)c1=O,inactive
8,COc1cscc1C(=O)O,inactive
9,CCCSc1cc(Cl)nc(N)n1,inactive
10,CCOC(=O)C1=C(C)N(CC(C)C)C(=O)/C1=C\c1cccs1,inactive
11,C/C(=N\Nc1cccc(Cl)c1)C1(C)N(O)C(C)(C)C(c2ccco2)=[N+]1[O-] (configuration not stated),inactive
12,CCOc1nsc(OCC)n1,inactive
13,CC(C)(C)C(=O)Nc1ccccc1C(=O)NCc1cccnc1,inactive
14,O=[N+]([O-])c1cccnc1Oc1ccc(F)cc1,inactive
15,CC(/C=N/n1c(-c2ccccn2)n[nH]c1=S)=C\c1ccccc1,inactive
16,COc1ccc(C(=O)NC(=S)Nc2ccc(CN3CCOCC3)cc2)cc1,inactive
17,c1ccc(-c2ccc(C3=Nn4c(nnc4-c4cccs4)SC3)cc2)cc1,inactive
18,Cc1nc2ccc(NC(=S)N3CCOCC3)cc2nc1C,12.6 µM (active)
19,CN(C)c1nc(-c2ccccn2)nnc1-c1ccccc1,22.4 µM (active)
20,CCC12CCCN3CCc4c(n(c5ccccc45)C(O)(C(=O)OC)C1)C32 (configuration not stated),inactive
21,CN(C)c1cccc(N(C)C)c1CNC(=O)C(C)(C)C,inactive
22,COc1ccc(NC(=O)Nc2nc3ccccc3s2)cc1,inactive
23,COc1ccc(C(=O)Nc2cccnc2Sc2ccc(Cl)cc2)cc1,inactive
24,S=c1[nH]nc(-c2cccs2)n1C1CCCCC1,inactive

row,SMILES,Potency
1,Cn1nc2c3ccccc3n(Cc3ccc(F)cc3)c2nc1=S,inactive
2,CC(=O)Nc1cccc(OCCCNC(=O)c2cccc3ccccc23)c1,inactive
3,COc1ccccc1OCc1ccc(C(=O)NN)o1,inactive
4,Cc1ccc(-n2ncc(-c3nn[nH]n3)c2N)cc1,inactive
5,OCCNc1nc2ccccc2nc1NCCO,inactive
6,COc1ccc(C2=NOC(CNC(=S)N3CCOCC3)C2)cc1 (configuration not stated),inactive
7,O=C(O)C1Nc2c(O)cc(Cl)c([N+](=O)[O-])c2C2C=CCC12 (configuration not stated),inactive
8,c1ccc(C2=Nn3c(Cn4nnc5ccccc54)nnc3SC2)cc1,inactive
9,O=[N+]([O-])c1ccc(-c2cn3c(n2)CCC3)cc1,inactive
10,CCN(CC)c1ncc(C#N)c(N)n1,inactive
11,COc1ccc2[nH]c(C(=O)N3CCCN(Cc4ccc(F)cc4)CC3)cc2c1,inactive
12,COc1cccc2c1NC(C(=O)O)C1CC=CC21 (configuration not stated),7.94 µM (active)
13,NS(=O)(=O)c1ccc(N/N=C/c2ccc(C(=O)O)cc2)c([N+](=O)[O-])c1,inactive
14,COc1ccc(C(=O)CN2CCN(c3cc(C)nc4ccccc34)CC2)cc1,inactive
15,Oc1cccc(O)c1O,0.888 µM (active)
16,Cc1nc(SCc2cccc(F)c2)c2oc3ccccc3c2n1,inactive
17,CC(C)(C)OC(=O)N1CCCN(C(=O)Nc2ccc(C(F)(F)F)cc2)CC1,inactive
18,Cc1ccc(OCC(=O)N(Cc2ccc(N(C)C)cc2)C2CCS(=O)(=O)C2)cc1C (configuration not stated),inactive
19,CCC(C)NC(=O)CC(C)C (configuration not stated),inactive
20,Cc1cc(NC(=O)CSc2nc3ccccc3[nH]2)n(-c2ccccc2)n1,inactive
21,O=C(O)C1CC(c2ccccc2)=Nc2ccccc2S1 (configuration not stated),inactive
22,Cc1cc(O)c(C=O)c2c1C(=O)Oc1c(COC(=O)/C=C/C(=O)O)c(O)c(C(=O)O)c(C)c1O2,28.2 µM (active)
23,CCn1cc(C(c2ccccc2)C(C(C)=O)[N+](=O)[O-])c2ccccc21 (configuration not stated),inactive
24,O=C(O)c1cc(O)c2c(c1)[C@H]([C@H]1c3cc(C(=O)O)cc(O)c3C(=O)c3c(O[C@@H]4OC(CO)C(O)C(O)C4O)cccc31)c1cccc(O[C@@H]3OC(CO)C(O)C(O)C3O)c1C2=O (some centres not stated),2.51 µM (active)

row,SMILES,Potency
1,COC(=O)c1scc(C)c1NC(=O)/C=C/C(=O)O,inactive
2,NC(Cc1ccc(O)c(O)c1)C(=O)O (configuration not stated),0.891 µM (active)
3,O=C(CCl)NC1(C(F)(F)F)C(=O)Nc2c1c(=O)[nH]c(=O)n2-c1ccccc1 (configuration not stated),inactive
4,N/C(CC1CC1(Cl)Cl)=N\OC(=O)c1ccccc1 (configuration not stated),inactive
5,Cc1nc([N+](=O)[O-])cn1C(C)C,inactive
6,COc1ccc2nc(-c3ccc(Cl)cc3)cc(C(=O)O)c2c1,inactive
7,Cn1c(SCC(=O)NC(=O)Nc2ccccc2)nnc1-c1ccncc1,inactive
8,N[C@H](Cc1ccc(O)c(O)c1)C(=O)O,7.08 µM (active)
9,O=C(O)CSCC(=O)N1CCCN(c2nc3ccc(Cl)cc3s2)CC1,inactive
10,CC(=O)Oc1cc2c3c(c1)/C(=C1/SC(=S)NC1=O)C(=O)N3C(C)(C)C=C2C,inactive
11,COc1cccc(/C=N/NC(=O)c2cnccn2)c1OC,inactive
12,O=C(/C=C/c1cn(CC(O)CN2CCOCC2)c2ccccc12)c1cccs1 (configuration not stated),inactive
13,C/C(Cc1ccccc1)=N\NC(=O)CNC(=O)c1ccc(Cl)cc1Cl,inactive
14,Fc1ccc(C(CCNCc2cccs2)c2ccco2)cc1 (configuration not stated),inactive
15,Cc1nn(-c2ccccc2)nc1C(=O)NNC(=O)c1cccc2ccccc12,inactive
16,Clc1ccc(C2=Nn3c(Cn4nnc5ccccc54)nnc3SC2)cc1,inactive
17,Cn1ncc(Br)c1N1C(=O)CCC1=O,inactive
18,O=C(Oc1c(-c2ccccc2)c(=O)n2c3c(cccc13)CC2)c1ccccc1,inactive
19,O=S(=O)(c1ccc(F)cc1F)N1CCCN(c2ccc(C(F)(F)F)cn2)CC1,inactive
20,Cc1nc2ccccc2nc1N1CCCC1,inactive
21,CCSc1cc(Cl)nc(N)n1,inactive
